CYP2C19 activ: activators of human cytochrome P450 2C19. recombinant CYP2C19, luciferin-H EGE luminescence; hits give high values; 0 = fully inhibited enzyme, 1 = untreated enzyme. activation factor at 5 µM. 96,000 tested, under 10 active. AID 1025;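 active = activation factor of at least 2 at 5 µM in the primary screen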;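 also: 0 = wells with 2.5 mM tranylcypromine and 1 = vehicle-only wells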
CYP2C9 inh: human CYP2C9 inhibition; CYP2C9 Supersomes, luciferin-H conversion, luminescence; AID 777; P11712; hit rate 20% among 96,000; inhibition, % at 5 µM;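 active = blocking of liver enzyme CYP2C9 beyond about 50% at 5 µM, limit read from the data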
Target sequence (P11712 whole entry, looked up): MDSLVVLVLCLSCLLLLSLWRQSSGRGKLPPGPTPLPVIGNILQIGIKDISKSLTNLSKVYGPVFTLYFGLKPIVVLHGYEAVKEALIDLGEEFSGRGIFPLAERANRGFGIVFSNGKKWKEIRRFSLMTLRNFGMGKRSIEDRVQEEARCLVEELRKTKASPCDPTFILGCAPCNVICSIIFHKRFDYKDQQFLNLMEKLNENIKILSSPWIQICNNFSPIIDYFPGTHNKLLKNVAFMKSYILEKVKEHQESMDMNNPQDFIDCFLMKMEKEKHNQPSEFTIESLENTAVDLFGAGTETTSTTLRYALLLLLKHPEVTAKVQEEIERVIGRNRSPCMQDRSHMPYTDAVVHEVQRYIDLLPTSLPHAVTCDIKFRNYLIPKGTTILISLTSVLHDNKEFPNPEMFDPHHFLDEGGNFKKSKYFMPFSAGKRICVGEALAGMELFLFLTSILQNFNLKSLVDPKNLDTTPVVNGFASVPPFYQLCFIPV
CYP2C9 activ: increases human cytochrome P450 2C9 activity; P11712; recombinant CYP2C9, luciferin-H conversion, luminescence; hits give high values; factor 1 = untreated enzyme, 0 = blocked; activation factor at 5 µM; hit rate 1.4% among 96,000; AID 1024;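 active = activation factor of 2 or more for CYP2C9 at a 5 µM dose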;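 also: 0 = sulfaphenazole-blocked wells and 1 = vehicle-only wells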
CYP2C19 inh: inhibitors of human CYP2C19; hit rate 21% among 96,000; AID 778; CYP2C19 Supersomes, luciferin-H EGE luminescence, 30 min; inhibition, % at 5 µM;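 active = CYP2C19 inhibition above a set limit at 5 µM in the primary screen, cut at about 50% in these data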;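 also: plate controls were negative control wells for no effect and 2.5 mM tranylcypromine positive control for full effect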
PostGolgi yeast: growth inhibition of a yeast mutant, post-Golgi transport screen; post-Golgi transport phenotypic cell assay; inhibition, % at 10 µM; hit rate 0.9% among 98,000;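 also: yeast cells grown in 1536-well plates; yeast grown about 18 h at 30C before absorbance read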
PostGolgi ctrl: inhibits growth of the yeast control strain. AID 738. hit rate 5% among 98,000. efflux-deficient yeast background strain, growth absorbance A615, 16 h. inhibition, % at 10 µM
Active calls of the source: *; nt = no result given. Compounds with a hit are over-represented: about 32% of the library has one in this group of screens. Rule as the data show it, unless noted: active = inhibition above about 30%; inactive = the rest.

SMILES	CYP2C19 activ	CYP2C9 inh	CYP2C9 activ	CYP2C19 inh	PostGolgi yeast	PostGolgi ctrl
O=C(OCCN1C(=O)c2ccccc2C1=O)c1cc(=O)[nH]c2ccccc12	0.7	20	0.8	25	3	9
COc1ccc(N2CCN(C(=O)CSc3ccccc3N)CC2)cc1	0.4	69*	0.3	58*	-5	2
CCCCCc1nc2ccccc2c(=O)n1N	0.4	31	0.7	60*	4	12
CCOc1ccc(N(CC(=O)NCCCOC)S(C)(=O)=O)cc1	0.9	-10	1.1	10	4	10
C=C(C)COc1ccc(-c2[nH]ncc2-c2ccc(OC)c(OC)c2)c(O)c1	0.9	33	0.7	10	-12	29
CCCCNC(=O)OCC(CC)NC(=O)OC(C)C (configuration not stated)	0.5	20	0.8	53*	-4	6
O=S(=O)(c1ccc(Cl)cc1)N1CCC(N2CCCCCC2)CC1	1	-16	1.2	-4	9	10
N/C(=N\c1nc2ccccc2o1)NC(=O)c1ccc(F)cc1	0.9	-36	1.4	10	-8	1
O=C(CSc1nc2c(c(=O)n1-c1ccccc1)SCC2)N1CCOCC1	1	3	1	-2	-1	2
O=C(Nc1ccccc1N1CCOCC1)c1ccc2c(c1)C(=O)N(Cc1ccncc1)C2=O	0.2	84*	0.2	79*	6	-2
O=C1CCCN1CCCn1cnc2c([nH]c3ccc(F)cc32)c1=O	1	0	1	2	0	-3
COc1ccc(-c2nnc(SCc3ncc(-c4ccccc4)o3)o2)cc1	0.1	28	0.7	87*	-1	16
CC(C)(C)Nc1ncnc2c1cnn2-c1ccccc1	0.6	63*	0.4	36	nt	nt
CN1CCN(CC#CC2(O)CCCCC2)CC1	1.1	-10	1.1	-6	-2	3
COC(=O)c1cc(OC)c(OC)cc1NC(=O)Nc1ccc(OC)cc1OC	0.3	84*	0.2	68*	-1	5
O=C(NC1CCCCCC1)C1CC(=O)N(Cc2ccccc2)C1 (configuration not stated)	0.6	-48	1.5	38	-12	-7
c1ccc(-c2csc3nnc(SCc4ccc5c(c4)OCO5)n23)cc1	0.1	92*	0.1	92*	-3	33*
O=C(NCc1ccc(Cl)cc1)c1noc2c1CCCC2	0.4	78*	0.2	64*	0	2
O=S(=O)(NCCOC12CC3CC(CC(C3)C1)C2)c1cccc2nsnc12	0	-31	1.3	97*	-2	18
Cc1cc(C)n(Cc2ccc(NC(=O)c3ccc(COc4ccccc4Br)cc3)cc2)n1	0.7	77*	0.2	31	-7	10
COc1cc2cc(CN(CCO)C(=O)c3cccs3)c(=O)[nH]c2cc1OC	1.1	-8	1.1	-11	0	4
Cc1ccc(CC(=O)NCC(C)C)cc1	0.2	15	0.8	79*	-9	2
CC(C)COC(=O)Nc1ccccc1C(=O)N1CCOCC1	0.8	5	1	18	2	7
CS(=O)(=O)NCc1csc(-c2ccccc2)n1	0.9	7	0.9	5	18	26
CC(C)NS(=O)(=O)c1ccc(CCC(=O)Nc2cc(Cl)ccc2Oc2ccccc2)cc1	0.6	67*	0.3	45	-5	6
SMILES	CYP2C19 activ	CYP2C9 inh	CYP2C9 activ	CYP2C19 inh	PostGolgi yeast	PostGolgi ctrl
COc1cccc(/C=C/c2ccncc2)c1OC	0	98*	0	99*	-5	5
CCCCN(C)S(=O)(=O)c1ccc(C(=O)Nc2nnc(CSC)o2)cc1	1	85*	0.2	4	-6	3
O=C(/C=C/c1ccccc1Cl)NCc1ccco1	1	-132	2.3*	3	1	4
O=c1nc(NCc2ccccc2Cl)cn[nH]1	1	-12	1.1	-3	8	-2
Cc1ccc(S(=O)(=O)NCCC(=O)NCCN2CCCCCC2)cc1	1.2	-37	1.4	-19	6	-5
CC(C)(C)c1ccc(S(=O)(=O)N2CCN(CCC#N)CC2)cc1	0.5	-38	1.4	50*	1	2
Cc1ccc(NC(=S)NNC(=O)c2cn(C)nc2C)cc1	1	4	1	-1	0	-2
Cc1ccc(-c2csc3nnc(SCc4csc(C)n4)n23)cc1	0.2	90*	0.1	75*	0	12
C=CCNC(=O)NC(=O)COC(=O)CCCSc1nc2ccccc2[nH]1	0.8	-20	1.2	16	-3	0
COc1ccc(-c2nnc(SCC(=O)OC3CCCCC3)o2)cc1OC	1	-63	1.6	1	-4	7
O=C(NCc1cccc(F)c1)c1noc2c1CCCC2	1	8	0.9	-2	-7	-2
Cc1cc(C)n(C(C)n2nc(C)cc2C)n1	0.8	-8	1.1	17	4	7
CCOC(=O)c1c(C)c(C(=O)NCCOC)c(C)n1CC	0.8	-2	1	21	4	-6
COc1ccc(C2=NCC(CSc3nnc(-c4ccc5c(c4)OCO5)o3)S2)cc1 (configuration not stated)	0.5	38	0.6	46	6	37*
COc1cc(S(=O)(=O)N2CCOCC2)ccc1NC(=O)COC(=O)CC12CC3CC(CC(C3)C1)C2	0.3	82*	0.2	69*	-4	20
COC(=O)c1ccc(Cn2nc(C)c(Br)c2C)cc1	0	70*	0.3	99*	-16	2
O=C(N/N=C/C=C/c1ccccc1)c1cc2c(ccc3ccccc32)o1	1.1	-10	1.1	-5	1	10
CCOC(=O)N(Cc1ccccc1)C(C(=O)O)C(C(=O)O)N(Cc1ccccc1)C(=O)OCC (configuration not stated)	0.9	-2	1	12	-7	3
CCOC(=O)c1[nH]c(C)c(C(=O)OCCN2C(=O)c3ccccc3C2=O)c1C	0.3	85*	0.2	67*	3	1
O=C(CSc1ncccn1)NCc1ccccc1Cl	0.3	-23	1.2	75*	-4	1
O=C(Cc1cccs1)Nc1nc2ccccc2s1	0.4	50	0.5	56*	-3	30*
CCN(Cc1nc2ccccc2c(=O)[nH]1)Cc1cc(=O)oc2cc(OC)ccc12	0.5	52*	0.5	46	1	3
COC(=O)c1cc2n(n1)CCN(Cc1ccc(F)cc1)C2=O	0.6	-8	1.1	44	5	-3
COc1ccc(OC)c(C2=Nn3c(nnc3-c3ccco3)SC2)c1	0.1	69*	0.3	85*	0	26

Screens deposited in PubChem by several laboratories.
